From PubChem BioAssay (NCATS)
Several values for one entry are separate records, joined by “and”; a condition that tells them apart may be missing. Equal entries are not always repeated. Inconclusive results are not listed. Activity calls are given as the source filed them. Unless noted, calls come from the whole dose curve; as a rule, active = well fitted curve in the direction sought with a large enough effect; inconclusive = small, poorly fitted or top-dose-only effect, or another doubt; inactive = no such curve, though single readings can be large; an effect the other way counts as inactive or inconclusive.

Tests used:
[1] = target: 3',5'-cyclic-AMP phosphodiesterase 4B (Homo sapiens) (UniProt Q07343); assay: qHTS Assay for Inhibitors of PDE-IV (AID 607; active = well fitted activation curve with a large enough effect in the main read-out, with a control signal flat, not every such curve was filed as active; note: % of control where 0% means no effect)
Chain of 3',5'-cyclic-AMP phosphodiesterase 4B (Homo sapiens) (Q07343 whole entry, looked up): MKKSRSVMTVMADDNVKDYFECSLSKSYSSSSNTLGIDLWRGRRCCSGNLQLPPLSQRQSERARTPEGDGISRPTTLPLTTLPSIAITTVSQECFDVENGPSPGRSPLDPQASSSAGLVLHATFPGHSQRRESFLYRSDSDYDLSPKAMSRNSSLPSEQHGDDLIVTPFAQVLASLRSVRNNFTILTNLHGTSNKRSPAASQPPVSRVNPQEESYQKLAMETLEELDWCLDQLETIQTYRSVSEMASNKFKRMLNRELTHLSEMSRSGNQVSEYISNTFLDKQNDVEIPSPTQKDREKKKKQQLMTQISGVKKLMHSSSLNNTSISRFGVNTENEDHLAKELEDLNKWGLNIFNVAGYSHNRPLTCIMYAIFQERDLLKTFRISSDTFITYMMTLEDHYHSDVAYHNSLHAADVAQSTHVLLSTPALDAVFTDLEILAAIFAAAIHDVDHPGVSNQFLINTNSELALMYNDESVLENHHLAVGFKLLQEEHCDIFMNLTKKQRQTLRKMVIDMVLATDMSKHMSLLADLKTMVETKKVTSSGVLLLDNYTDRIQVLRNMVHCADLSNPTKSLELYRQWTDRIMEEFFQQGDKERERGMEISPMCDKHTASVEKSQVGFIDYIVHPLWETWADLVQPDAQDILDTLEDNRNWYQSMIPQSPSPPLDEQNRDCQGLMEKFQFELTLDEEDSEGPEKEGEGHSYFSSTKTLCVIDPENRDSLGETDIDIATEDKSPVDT
In short: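 Live HEK293 cells with a modified cyclic nucleotide-gated (CNG) channel report intracellular cAMP via membrane-potential dye fluorescence (ex 535/em 590 nm). Endogenous PDE-IV was targeted. Compounds were tested at up to 22.9 uM final; RO 20-1724 100 uM served as control.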

[2] = target: Cytochrome P450 2D6 (Homo sapiens) (UniProt P10635); assay: qHTS Assay for Inhibitors and Substrates of Cytochrome P450 2D6 (AID 891); note: nearly all actives have a fitted effect of over 60% in size; note: potency is the fitted concentration of half-maximal effect
Chain of Cytochrome P450 2D6 (Homo sapiens) (P10635 whole entry, looked up): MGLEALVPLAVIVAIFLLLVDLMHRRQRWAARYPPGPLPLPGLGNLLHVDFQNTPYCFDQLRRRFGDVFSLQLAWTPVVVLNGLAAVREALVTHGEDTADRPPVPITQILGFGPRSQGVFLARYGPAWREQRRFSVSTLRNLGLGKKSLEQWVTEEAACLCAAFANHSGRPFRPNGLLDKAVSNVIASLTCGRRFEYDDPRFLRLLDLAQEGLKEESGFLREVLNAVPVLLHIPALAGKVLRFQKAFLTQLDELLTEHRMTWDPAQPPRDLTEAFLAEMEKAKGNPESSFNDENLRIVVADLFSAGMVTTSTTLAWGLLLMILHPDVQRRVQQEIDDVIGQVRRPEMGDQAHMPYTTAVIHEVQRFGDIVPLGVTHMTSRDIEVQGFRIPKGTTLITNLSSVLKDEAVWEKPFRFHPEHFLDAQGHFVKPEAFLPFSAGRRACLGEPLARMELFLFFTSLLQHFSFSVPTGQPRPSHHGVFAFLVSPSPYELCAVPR
In short: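 Human CYP2D6 (5 nM) with 30 uM Luciferin-ME EGE (at Km) in 100 mM KPO4, compound preincubated 10 min, then NADPH regeneration system for 60 min at room temperature. Luciferin read by luminescence; normalized to 1.43 uM quinidine.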

[3] = qHTS Assay for Lipid Storage Modulators (AID 1519; calls by dose curve); conditions: Drosophila S3 cells, BODIPY lipid droplet/cell ratio, laser cytometry, cells loaded with oleic acid; for activity change, negative = inhibition: at 57.5 µM (top of the series)
In short: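 Cells seeded at 5,000 per well were treated with compounds over a concentration series and loaded with oleic acid (400 uM, as added). Lipid droplet fluorescence (488 nm excitation, 500-530 nm channel) was read by laser-scanning cytometry and normalized to 20 uM Triacsin C.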

[4] = target: Ubiquitin carboxyl-terminal hydrolase 1 (Homo sapiens) (UniProt O94782); assay: Inhibitors of USP1/UAF1: Pilot qHTS (AID 504865);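 note: rhodamine fluorescence freed from ubiquitin-rhodamine substrate followed over time; top concentration of the series differs between compounds; % is set by controls: 0 for no effect and ±100 for the full control effect; nearly all actives have a fitted effect of over 35% in size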
Chain of Ubiquitin carboxyl-terminal hydrolase 1 (Homo sapiens) (O94782 whole entry, looked up): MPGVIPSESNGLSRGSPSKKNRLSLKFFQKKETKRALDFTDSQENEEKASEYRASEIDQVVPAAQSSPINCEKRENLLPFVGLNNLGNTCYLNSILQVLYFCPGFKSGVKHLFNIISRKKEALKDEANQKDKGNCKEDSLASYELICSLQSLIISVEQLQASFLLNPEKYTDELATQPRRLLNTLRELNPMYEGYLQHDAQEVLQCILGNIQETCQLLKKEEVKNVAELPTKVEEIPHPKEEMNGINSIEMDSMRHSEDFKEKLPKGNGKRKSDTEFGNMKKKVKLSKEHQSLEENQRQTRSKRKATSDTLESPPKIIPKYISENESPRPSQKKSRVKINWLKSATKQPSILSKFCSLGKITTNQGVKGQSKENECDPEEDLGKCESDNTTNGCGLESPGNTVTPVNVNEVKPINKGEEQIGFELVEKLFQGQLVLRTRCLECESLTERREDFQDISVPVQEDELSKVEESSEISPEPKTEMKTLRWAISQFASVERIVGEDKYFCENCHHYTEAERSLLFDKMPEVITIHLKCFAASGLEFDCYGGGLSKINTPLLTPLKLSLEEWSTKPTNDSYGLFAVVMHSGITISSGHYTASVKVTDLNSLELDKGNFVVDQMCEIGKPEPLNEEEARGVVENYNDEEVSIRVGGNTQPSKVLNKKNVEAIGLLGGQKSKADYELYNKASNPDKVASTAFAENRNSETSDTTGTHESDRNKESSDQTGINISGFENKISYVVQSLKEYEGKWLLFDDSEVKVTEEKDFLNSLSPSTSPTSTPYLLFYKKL
In short: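 Kinetic fluorescence assay: 1nM USP1/UAF1, 15 min compound preincubation, then 150nM Ub-Rho; 480/540 nm.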

[5] = target: DNA dC->dU-editing enzyme APOBEC-3G (Homo sapiens) (UniProt Q9HC16); assay: qHTS for inhibitors of Vif-A3G interactions: Validation (AID 588379); note: 0% is about no effect
In short: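 HeLa cells stably expressing Vif and A3G-eYFP, 700 cells/well, incubated overnight at 37 deg C, then exposed to compound overnight at 37 deg C. Inhibition of Vif-mediated degradation read as increased yellow fluorescence (Ex 488/Em 500-530) by laser-scanning cytometry.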

[6] = test system: Zika virus NS2B-NS3 protease; assay: Primary screen GU AMC qHTS for Zika virus inhibitors (AID 1347154);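 note: 0% = no-inhibitor control and -100% = no-enzyme control; nearly all actives have a fitted effect of over 70% in size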
In short: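 Fluorogenic AMC-substrate cleavage by noncovalent NS2B-NS3 protease complex (25 nM, pH 8.0 Tris buffer with Tween 20) followed for 15 minutes at room temperature (~20% conversion). Percent inhibition from ex340/em450 signal change, fitted by 4-parameter Hill equation.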

[7] = Primary qHTS for small molecule stabilizers of the endoplasmic reticulum resident proteome: Secreted ER Calcium Modulated Protein (SERCaMP) assay (AID 1508630); note: % is set by controls: 0 for no effect and ±100 for the full control effect
In short: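 GLuc-SERCaMP-expressing SH-SY5Y cells, pretreated 16 h with compound, are challenged with thapsigargin to empty ER calcium stores; after 4 h, coelenterazine is added directly to the medium and luminescence is imaged.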

[8] = target: Glucocorticoid receptor (Homo sapiens) (UniProt P04150); assay: GR-EFC Redistribution (AID 451; calls by dose curve; note: potency is the fitted concentration of half-maximal effect); conditions: CHO-K1 GR-EFC translocation, beta-gal luminescence, 2 h
Chain of Glucocorticoid receptor (Homo sapiens) (P04150 whole entry, looked up, the tested form may be a part): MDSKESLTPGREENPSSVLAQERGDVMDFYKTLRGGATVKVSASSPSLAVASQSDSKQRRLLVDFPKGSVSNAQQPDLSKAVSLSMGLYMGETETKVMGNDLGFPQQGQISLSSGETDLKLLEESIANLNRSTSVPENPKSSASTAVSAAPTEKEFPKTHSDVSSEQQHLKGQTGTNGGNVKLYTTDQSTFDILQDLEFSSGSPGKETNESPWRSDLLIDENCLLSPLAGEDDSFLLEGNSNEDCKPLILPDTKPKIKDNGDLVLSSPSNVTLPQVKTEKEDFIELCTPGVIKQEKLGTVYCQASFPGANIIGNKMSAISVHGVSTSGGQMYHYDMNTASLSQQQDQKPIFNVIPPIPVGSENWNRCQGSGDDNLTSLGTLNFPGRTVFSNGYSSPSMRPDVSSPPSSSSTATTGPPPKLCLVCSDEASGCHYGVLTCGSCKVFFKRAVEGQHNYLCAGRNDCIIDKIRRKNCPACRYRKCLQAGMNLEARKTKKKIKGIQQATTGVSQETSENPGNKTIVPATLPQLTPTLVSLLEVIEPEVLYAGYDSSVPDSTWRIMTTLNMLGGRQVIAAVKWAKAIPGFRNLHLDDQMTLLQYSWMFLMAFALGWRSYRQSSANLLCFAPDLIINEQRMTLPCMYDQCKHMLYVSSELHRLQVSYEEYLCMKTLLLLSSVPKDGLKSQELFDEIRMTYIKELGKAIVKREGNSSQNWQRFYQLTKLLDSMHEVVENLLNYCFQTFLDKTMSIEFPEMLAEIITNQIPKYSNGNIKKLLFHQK
In short: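 Translocation of GR-ED fusion to nuclear EA restores b-gal, read by luminescence after 1 h room-temperature detection. Engineered CHO-K1 biosensor cells, 1,000/well, exposed 2 h at 37 C to titrations up to 46 uM final.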

[9] = target: Cytochrome P450 3A4 (Homo sapiens) (UniProt P08684); assay: qHTS Assay for Activators of Cytochrome P450 3A4 (AID 885); note: nearly all actives have a fitted effect of over 65% in size
Chain of Cytochrome P450 3A4 (Homo sapiens) (P08684 whole entry, looked up): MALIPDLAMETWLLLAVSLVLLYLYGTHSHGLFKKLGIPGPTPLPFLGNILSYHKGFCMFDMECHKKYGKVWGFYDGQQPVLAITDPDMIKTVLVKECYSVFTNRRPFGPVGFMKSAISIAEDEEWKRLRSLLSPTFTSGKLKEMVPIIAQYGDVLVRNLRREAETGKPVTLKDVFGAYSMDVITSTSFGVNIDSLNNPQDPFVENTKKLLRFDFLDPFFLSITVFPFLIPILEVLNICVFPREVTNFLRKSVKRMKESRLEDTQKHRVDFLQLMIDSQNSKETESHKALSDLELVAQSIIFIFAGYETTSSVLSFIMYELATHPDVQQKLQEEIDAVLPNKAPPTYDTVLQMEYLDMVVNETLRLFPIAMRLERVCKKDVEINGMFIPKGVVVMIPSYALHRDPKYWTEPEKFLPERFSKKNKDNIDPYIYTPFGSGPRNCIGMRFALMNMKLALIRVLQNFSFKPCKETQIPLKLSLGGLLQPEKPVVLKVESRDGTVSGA
In short: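 Quantitative HTS format: compounds preincubated with 20nM human CYP3A4 and Luciferin-PPXE substrate at KM, reaction started by NADPH regeneration, stopped after 60 min, luciferase luminescence read 20 min later.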

[10] = target: Mitogen-activated protein kinase 10 (Mus musculus) (UniProt Q61831); assay: JNK3 AlphaScreen Assay (AID 530; active = well fitted curve in either direction with a large enough effect, not every such curve was filed as active;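 note: kinase came from lysate of stimulated human HepG2 cells; signal reports phosphorylation of biotinylated GST-cJun 1-79 at Ser73 with 10 µM ATP; % is set by controls: 0 for no effect and ±100 for the full control effect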)
In short: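 Compound titrations were preincubated 15 minutes at room temperature with substrate, antibody and pre-activated JNK3-containing HepG2 lysate. Reactions were started with 10 uM ATP and stopped with EDTA-containing bead buffer for AlphaScreen detection.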

[11] = target: Cytochrome P450 1A2 (Homo sapiens) (UniProt P05177); assay: p450-cyp1a2 (AID 410; calls by dose curve; note: potency is the fitted concentration of half-maximal effect)
Chain of Cytochrome P450 1A2 (Homo sapiens) (P05177 whole entry, looked up): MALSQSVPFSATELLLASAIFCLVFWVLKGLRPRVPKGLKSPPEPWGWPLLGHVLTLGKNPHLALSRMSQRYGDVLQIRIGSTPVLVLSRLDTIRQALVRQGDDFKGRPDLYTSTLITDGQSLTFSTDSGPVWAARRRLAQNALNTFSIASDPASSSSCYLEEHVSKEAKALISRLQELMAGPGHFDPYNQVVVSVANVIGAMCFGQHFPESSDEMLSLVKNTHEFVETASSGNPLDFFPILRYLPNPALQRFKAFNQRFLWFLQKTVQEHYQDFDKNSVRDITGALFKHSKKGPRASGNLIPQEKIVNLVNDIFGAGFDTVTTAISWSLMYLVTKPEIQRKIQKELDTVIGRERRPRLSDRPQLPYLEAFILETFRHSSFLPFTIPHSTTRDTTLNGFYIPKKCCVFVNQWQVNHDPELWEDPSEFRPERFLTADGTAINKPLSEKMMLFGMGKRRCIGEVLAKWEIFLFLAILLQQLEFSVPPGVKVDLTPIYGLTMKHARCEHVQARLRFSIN
In short: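 20nM CYP1A2 with 100uM Luciferin-ME (at Km) in 100mM KPO4; compound preincubated 10 min, NADPH regeneration added, 60 min at room temperature. Luciferin quantified by luminescence after detection reagent; normalized to 57 uM furafylline.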

[12] = target: Cytochrome P450 2C19 (Homo sapiens) (UniProt P33261); assay: qHTS Assay for Inhibitors and Substrates of Cytochrome P450 2C19 (AID 899); note: nearly all actives have a fitted effect of over 60% in size; note: potency is the fitted concentration of half-maximal effect
Chain of Cytochrome P450 2C19 (Homo sapiens) (P33261 whole entry, looked up): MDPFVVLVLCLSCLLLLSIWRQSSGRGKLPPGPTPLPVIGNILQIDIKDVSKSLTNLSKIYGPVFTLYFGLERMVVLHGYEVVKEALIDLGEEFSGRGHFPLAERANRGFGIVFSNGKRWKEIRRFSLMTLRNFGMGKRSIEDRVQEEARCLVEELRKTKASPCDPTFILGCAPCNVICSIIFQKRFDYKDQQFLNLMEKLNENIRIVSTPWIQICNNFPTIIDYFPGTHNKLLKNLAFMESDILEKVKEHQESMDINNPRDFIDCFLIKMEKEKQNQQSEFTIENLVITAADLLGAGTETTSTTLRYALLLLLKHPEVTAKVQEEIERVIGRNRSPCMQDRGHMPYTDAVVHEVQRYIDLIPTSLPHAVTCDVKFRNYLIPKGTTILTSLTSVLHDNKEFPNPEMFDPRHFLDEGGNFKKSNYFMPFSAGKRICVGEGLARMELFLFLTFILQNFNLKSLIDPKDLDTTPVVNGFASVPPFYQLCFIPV
In short: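 5nM enzyme + 10uM Luciferin-H EGE (=KM), 50mM KPO4; cpd pin-transferred, 10 min 37C; NADPH regen, 60 min 37C; stopped w/ luciferin detection reagent, 20 min; luminescence. Normalized to 57uM ketoconazole (AC100).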

[13] = NFAT Signaling Pathway (AID 444; active = well fitted curve in either direction with a large enough effect, not every such curve was filed as active;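 note: carbachol stimulus at about its EC50 of 1 µM final; % is set by controls: 0 for no effect and ±100 for the full control effect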); conditions: Jurkat NFAT-bla M1, carbachol, beta-lactamase ratio, 5 h
In short: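 Read-out: CCF4 FRET ratio (460 nm/530 nm) after 1 h RT dye loading, used for %activity and AC50 from titration series. Cells: Jurkat NFAT-β-lactamase/M1 line, treated with compound plus 1 uM carbachol for 5 h, 37 °C.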

[14] = Stat Signaling Pathway (AID 446; active = well fitted curve in either direction with a large enough effect, not every such curve was filed as active;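 note: ME-180 cervical cancer cells given 40 pM IL-6 alongside compound; SIE-controlled beta-lactamase reporter measured as 460/530 nm FRET emission ratio; % is set by controls: 0 for no effect and ±100 for the full control effect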); conditions: ME-180 SIE beta-lactamase reporter, IL-6 stimulated, 5 h
In short: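 IL-6/STAT signaling read in ME-180 cells via an SIE beta-lactamase reporter. Stimulus was 40 pM IL-6 (its AC50) for 5 hrs, so both activation and inhibition register.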

[15] = target: Glucocorticoid receptor (Homo sapiens) (UniProt P04150); assay: GR-GFP Redistribution (AID 450;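 active = compounds whose dose series gives a full or clear partial fitted curve of increased nuclear translocation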; note: potency is the fitted concentration of half-maximal effect); conditions: U2OS GR-GFP nuclear translocation, laser cytometry, 2 h
[16] = target: Guanine nucleotide-binding protein G(i) subunit alpha-1 (Homo sapiens) (UniProt P63096); assay: qHTS Assay for Inhibitors of RGS12 GoLoco Motif Activity (Green Fluorophore) (AID 879);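 note: 0% = labeled peptide with Gαi1 and full inhibition = labeled peptide alone without protein; negative values mean loss of peptide binding seen as reduced polarization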
Chain of Guanine nucleotide-binding protein G(i) subunit alpha-1 (Homo sapiens) (P63096 whole entry, looked up): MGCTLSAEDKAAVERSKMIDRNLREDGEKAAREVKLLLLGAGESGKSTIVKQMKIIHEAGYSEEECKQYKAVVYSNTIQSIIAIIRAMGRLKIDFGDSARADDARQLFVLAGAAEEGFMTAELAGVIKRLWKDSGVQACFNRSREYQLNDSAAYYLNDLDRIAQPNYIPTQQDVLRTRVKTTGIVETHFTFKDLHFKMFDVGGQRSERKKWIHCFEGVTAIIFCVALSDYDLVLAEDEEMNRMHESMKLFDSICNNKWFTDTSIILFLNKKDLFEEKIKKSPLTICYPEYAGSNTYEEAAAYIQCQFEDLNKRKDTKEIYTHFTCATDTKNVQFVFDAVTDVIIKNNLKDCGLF
In short: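 Fluorescence polarization assay: 50 nM Gαi1 with 10 nM FITC-labeled RGS12 GoLoco peptide in 10 mM Tris pH 7.5, 150 mM NaCl, 0.1 mM GDP, 0.05% NP40, 10 min at room temperature with compound.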

[17] = target: Pyruvate kinase (Leishmania mexicana) (UniProt Q27686); assay: qHTS Validation Assay for Inhibitors of Leishmania Mexicana Pyruvate Kinase (AID 945); note: potency is the fitted concentration of half-maximal effect;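 for activity change, negative = inhibition: 0% = DMSO only neutral control wells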
In short: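 An endpoint luciferase assay: 0.2 nM LmPYK E451W turns over 0.5 mM PEP with 0.1 mM ADP for 1 h at room temperature, pH 7.2, before PKLight addition. Values are normalized to DMSO-only wells.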

[18] = target: Alpha-galactosidase A (Homo sapiens) (UniProt P06280); assay: Counterscreen for Glucocerebrosidase Inhibitors: qHTS Assay for Human alpha-Galactosidase at pH 4.5 (AID 992); note: 0% is about no effect
In short: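 Read-out is 4-methylumbelliferone fluorescence (365 nm excitation, 440 nm emission) after a pH 10 NaOH/glycine stop. Reactions held 2 nM enzyme and 80 uM substrate at pH 4.5 for 20 min at room temperature.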

[19] = target: alpha-glucosidase (Oryza sativa, rice) (UniProt Q653V4); assay: Counterscreen for Glucocerebrosidase Inhibitors: qHTS Assay for Rice alpha-Glucosidase at pH 5.0 (AID 997);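 note: 0% = full activity with enzyme and -100% = basal without enzyme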
In short: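 Rice alpha-glucosidase (4 nM final) with 400 uM 4-methylumbelliferyl-alpha-D-glucopyranoside in citrate buffer pH 5.0, 20 min at room temperature, stopped at pH 10; fluorescence 365/440 nm, compounds 0.7 nM–77 uM, AC50 from Hill fits.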

[20] = AP1 Signaling Pathway (AID 357; active = well fitted curve in either direction with a large enough effect, not every such curve was filed as active); conditions: ME-180 (cervical carcinoma) AP-1-bla reporter, EGF-induced, beta-lactamase ratio, 5 h
In short: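 Read-out was the 460nm/530nm emission ratio (excitation 405nm) after CCF4 loading for 2.5 hours at room temperature. Cells carried an AP-1-driven beta-lactamase reporter, were stimulated with EC50 EGF plus compound for 5 hours, and AC50 values came from titrations.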

[21] = measured here: cell count channel max response
[22] = measured here: lipid channel max response

O=C1CC2(CCCC2)CC(=O)N1CCNC[C@H]1COc2ccccc2O1
16.6%: max response [3, 21]
active: Potency [2] 0.126 µM
inactive: Potency [1] | activity change, negative = inhibition [3] -0.603% | Potency [4] | Potency [5] | Potency [6] | Potency [7]
17.5%: max response [3, 22]

O=C(Nc1ccccc1)N[C@H]1C[C@H](C(=O)O)Nc2cc(Cl)cc(Cl)c21
-4.62%: max response [3, 21]
inactive: Potency [8] > 46 µM | Potency [1] | Potency [9] | activity change, negative = inhibition [3] 6.02% | Potency [5] | Potency [6] | Potency [7]
0.745%: max response [3, 22]

COC(=O)[C@H]1[C@@H]2C[C@H]3c4[nH]c5ccccc5c4CCN3C[C@@H]2CC[C@@H]1O
inactive: Potency [10] | Potency [1] | activity change, negative = inhibition [3] 4.47% | Potency [4] | Potency [5] | Potency [6] | Potency [7]
4.05%: max response [3, 22]
-3.24%: max response [3, 21]

CCCCC/C=C\C/C=C\C/C=C\C/C=C\CCCC(=O)O
inactive: Potency [9] | activity change, negative = inhibition [6] 3.96% [at 6.83 µM] | activity change, negative = inhibition [7] 40.9% [at 3.88 µM]

Nc1nc2c(nc(Br)n2[C@@H]2O[C@H]3COP(=O)(O)O[C@H]3[C@@H]2O)c(=O)[nH]1
-7.98%: max response [3, 22]
-4.09%: max response [3, 21]
inactive: Potency [8] > 46 µM | activity change, negative = inhibition [3] -3.52% | Potency [4] | Potency [5] | Potency [6] | Potency [7]

COC(=O)C1=C(C)NC(C)=C([N+](=O)[O-])[C@@H]1c1ccccc1C(F)(F)F
active: Potency [11] 39.8 µM | Potency [2] 6.31 µM | Potency [12] 0.126 µM
inactive: Potency [8] > 46 µM | Potency [9] | Potency [5] | Potency [6] | Potency [7]

CN[C@@H]1[C@H](O)[C@H](O[C@@H]2[C@H](O)[C@@H](O[C@H]3O[C@H]([C@@H](C)NC)CC[C@H]3N)[C@@H](N)C[C@H]2N)OC[C@]1(C)O
inactive: Potency [6] | Potency [7]

C[N+](C)(C)CCC(=O)c1cccc2ccccc12
active: Potency [11] 7.94 µM | activity change, negative = inhibition ([13]; at 38 µM (top of the series)) 13.8% | activity, negative = inhibition ([14]; at 38 µM (top of the series)) -81.5%
inactive: Potency [15] > 46 µM | Potency [8] > 46 µM | Potency [10] | Potency [1] | outcome [16] | Potency [9] | Potency [17] | outcome [18] | outcome [19] | Potency [6] | Potency [7]

CCCCOc1cc(C[C@@H]2CNC(=O)N2)ccc1OC
active: Potency [11] 12.6 µM and 10 µM
inactive: activity change, negative = inhibition ([20]; at 38 µM (top of the series)) -11.4% | activity change, negative = inhibition ([13]; at 38 µM (top of the series)) -19.1% | activity, negative = inhibition ([14]; at 38 µM (top of the series)) 24.5% | Potency [15] > 46 µM | Potency [8] > 46 µM | Potency [10] | outcome [16] | Potency [9] | Potency [2] | Potency [12] | Potency [17] | outcome [18] | outcome [19] | Potency [5] | Potency [6] | Potency [7]

NC(N)=NN=Cc1c(Cl)cccc1Cl
active: Potency [11] 7.94 µM and 3.98 µM and 2 µM
inactive: activity change, negative = inhibition ([20]; at 17.2 µM (top of the series)) -2.9% | activity change, negative = inhibition ([20]; at 38 µM (top of the series)) 4.65% | activity, negative = inhibition ([14]; at 17.2 µM (top of the series)) 9.46% | activity, negative = inhibition ([14]; at 38 µM (top of the series)) -0.683% | Potency [10] | Potency [1] | outcome [16] | Potency [17] | outcome [18] | outcome [19] | Potency [4] | Potency [5] | Potency [6] | Potency [7]

CCCCCC#CCC#CCC#CCC#CCCCC(=O)O
inactive: activity change, negative = inhibition ([20]; at 17.2 µM (top of the series)) -11.4% | activity change, negative = inhibition ([13]; at 17.2 µM (top of the series)) -2.11% | Potency [15] > 20.6 µM | Potency [6] | Potency [7]

Cc1cccc(/C=C\c2ccccc2)n1
inactive: activity change, negative = inhibition ([20]; at 38 µM (top of the series)) -0.643% | activity change, negative = inhibition ([13]; at 38 µM (top of the series)) -3.22% | Potency [15] > 46 µM | Potency [8] > 46 µM | Potency [10] | Potency [1] | outcome [16] | Potency [9] | outcome [18] | outcome [19] | Potency [5] | Potency [6] | Potency [7]
active: Potency [11] 631 nM and 398 nM | Potency [2] 0.794 µM | Potency [12] 0.501 µM | Potency [17] 15.8 µM
